Assay outcomes (PubChem BioAssay)
12-LOX inh: inhibitors of human 12S-lipoxygenase ALOX12; P18054; purified 12hLO, xylenol orange hydroperoxide absorbance; Potency, µM (top dose mostly 108 µM), hits mostly inhibitors; 580,000 tested, 1.1% active
Target sequence (P18054 whole entry, looked up): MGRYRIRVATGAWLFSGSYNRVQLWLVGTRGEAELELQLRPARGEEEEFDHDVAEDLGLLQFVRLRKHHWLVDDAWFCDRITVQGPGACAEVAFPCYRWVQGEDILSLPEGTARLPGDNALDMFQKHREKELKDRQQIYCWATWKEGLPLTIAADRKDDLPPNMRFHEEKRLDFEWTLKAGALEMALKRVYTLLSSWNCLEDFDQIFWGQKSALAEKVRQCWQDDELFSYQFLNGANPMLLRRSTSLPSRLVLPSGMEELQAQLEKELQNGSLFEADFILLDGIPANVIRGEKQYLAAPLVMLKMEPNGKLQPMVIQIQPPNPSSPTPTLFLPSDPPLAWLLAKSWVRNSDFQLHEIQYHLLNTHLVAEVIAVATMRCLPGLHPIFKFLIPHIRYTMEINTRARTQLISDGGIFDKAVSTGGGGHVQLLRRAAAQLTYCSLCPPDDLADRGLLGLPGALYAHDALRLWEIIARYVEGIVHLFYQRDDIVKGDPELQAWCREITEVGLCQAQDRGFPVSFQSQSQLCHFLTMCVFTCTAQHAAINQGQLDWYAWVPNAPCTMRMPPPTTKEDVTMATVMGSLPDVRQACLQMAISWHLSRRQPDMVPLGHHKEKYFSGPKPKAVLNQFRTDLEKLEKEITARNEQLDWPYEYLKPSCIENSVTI
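Hydroperoxide product was detected by ferrous iron/xylenol orange as the 573 to 405 nm absorbance ratio. Arachidonic acid at 40 uM (final) was turned over for 30 min at room temperature by 150 nM human 12hLO, pH 7.0 Hepes buffer, after 15 min compound preincubation.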
Gal4-VP16 FLuc: inhibits Gal4-VP16 luciferase reporter, ROR gamma counter-screen; Drosophila S2 Gal4-VP16 UAS-luciferase, luminescence, 20 h; Potency, µM (top dose mostly 53.6 µM), most hits filed as inhibitors; 310,000 tested, 3.5% active; AID 2546;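 further: Gal4-VP16 expression switched on by copper sulfate through the metallothionein promoter; nearly all actives have a fitted effect of over 50% in size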
DT40 TDP1 no CPT: qHTS for Inhibitors of human tyrosyl-DNA phosphodiesterase 1 (TDP1): qHTS in cells in absence of CPT; Potency, µM (doses to about 46.2 µM), most hits filed as inhibitors; AID 686978, 2013; 420,000 tested, 15% active; DT40 Tdp1-/- hTDP1 cells, no CPT, ATP luminescence, 48 h; further: nearly all actives have a fitted effect of over 55% in size
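No-CPT arm: Tdp1-/-;hTDP1 DT40 cells (400/well) plus compounds, incubated ≥48 hr at 37 °C. Readout CellTiter-Glo luminescence.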
DT40 TDP1 CPT: DT40-hTDP1 cell growth loss with CPT; Potency, µM (doses to about 46.2 µM), actives largely listed as inhibitors; chicken DT40 Tdp1-/-;hTDP1 cells + 20 nM CPT, ATP luminescence, 48 h; 420,000 tested, 12% active; further: nearly all actives have a fitted effect of over 55% in size
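Cell growth measured by CellTiter-Glo luminescence after a minimum 48 h, 37 C compound exposure with 20 nM CPT in Tdp1-knockout DT40 cells stably expressing hTDP1, seeded 400/well; qHTS titration format.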
ELG1 repair inh: inhibitors of ELG1-dependent DNA repair in HEK293T cells; HEK293T ELG1-luciferase reporter, luminescence, 16 h; DNA damage induced by 5-fluorouridine; Potency, µM (titrated, usually from 46.1 µM), hits mostly inhibitors; 330,000 tested, 2.3% active; AID 504467; further: nearly all actives have a fitted effect of over 55% in size
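Luminescence from the luciferase reporter, measured 30 min after ONE-Glo reagent at room temperature, was the read-out. Beforehand, 2,000 cells per well were exposed for 16 hr at 37 °C to 5-fluorouridine together with compound or vehicle.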
RORgamma inh: ROR gamma (mouse) transcription inhibition | Drosophila S2 Gal4-RORgamma UAS-luciferase reporter, 20 h | Potency, µM (doses to about 53.6 µM), most hits filed as inhibitors | 310,000 tested, 5.4% active; further: nearly all actives have a fitted effect of over 60% in size
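A Gal4/UAS one-hybrid system in insect cells: metallothionein-promoter Gal4–ROR gamma fusion plus Photinus luciferase reporter. Copper sulfate 700 uM final, 20 hr ambient incubation, luminescent detection after 10 min with reagent.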
A number is an active result; - = inactive; ? = inconclusive; . = no result shown; ! = not active in a repeat. Sampled rows, rich in hits. Any-hit rate of the full collection: about 15%. The call rests on the fitted dose curve; in most records, active means well fitted curve in the direction sought with a large enough effect; inconclusive means small, poorly fitted or top-dose-only effect, or another doubt; inactive means no such curve, though single readings can be large; an effect the other way counts as inactive or inconclusive.

SMILES	12-LOX inh	Gal4-VP16 FLuc	DT40 TDP1 no CPT	DT40 TDP1 CPT	ELG1 repair inh	RORgamma inh
O=C(NCc1ccc(Cl)cc1)C(=O)NCC(c1cccs1)S(=O)(=O)c1cccs1 (configuration not stated)	-	.	?	-	.	.
S=C(NCCCN1CCOCC1)NN=C1c2ccccc2-c2ccccc21	45µM	.	5.8µM	5.8µM	.	.
CCCCCCc1nc2ccccc2c(=O)n1NC(=O)c1c(O)c2cccc3c2n(c1=O)CCC3	.	-	.	.	-	-
O=C(c1ccc2cc[nH]c2c1)N1CCC2(CC1)CC(O)CCO2 (configuration not stated)	-	.	.	.	.	.
COCCNC(=S)N/N=C(\C)c1ccc(OC(F)F)cc1	?	7.9µM	-	16µM	-	2.2µM
COc1cccc(NS(=O)(=O)c2ccc(-c3cc(C)no3)s2)c1	?	.	23µM	?	.	.
Cc1ccc2cc(CCNC(=O)c3cccc([N+](=O)[O-])c3)c(=O)[nH]c2c1C	-	-	16.4µM	23.1µM	18.4µM	-
Cn1cnc(S(=O)(=O)N2CCCN(C3CCOCC3)CCNC(=O)CC2c2ccccc2)c1 (configuration not stated)	-	.	.	.	.	.
CCOc1ccc(C(=O)N2CCS(=O)CC2)cc1OC	-	.	.	.	.	.
Cc1noc(C)c1S(=O)(=O)N1CC(n2cc(C(=O)NCc3ccncc3)nn2)C1	-	.	.	.	.	.
COc1ccc(NC(=O)C2CCC(CNS(=O)(=O)c3cccc4nsnc34)CC2)cc1OC (configuration not stated)	-	.	16.4µM	?	.	.
CCN(C(=O)c1cc2c(s1)-c1ccccc1OC2)c1cc(OC)ccc1OC	-	-	?	?	-	-
O=c1[nH]c2c(s1)C(c1ccc(O)cc1)C1C3CCC(C3)C1S2 (configuration not stated)	45µM	-	?	-	-	-
CCn1c(SCC(=O)Nc2cc(C)on2)nc2c([nH]c3ccccc32)c1=O	-	?	18µM	?	-	?
Cc1ccc(S(=O)(=O)N(C)c2ccc3c(c2)C(=O)c2ccccc2-3)cc1	-	.	?	16.4µM	.	.
Cc1ccc(/C=C/C(=O)c2cc(C)ccc2O)cc1	-	.	.	.	.	.
Cc1ccc(C)c(N2CCN(C(=O)C3CCC(CNS(=O)(=O)c4ccc(Br)s4)CC3)CC2)c1 (configuration not stated)	?	.	5.8µM	5.8µM	.	.
Cc1cccnc1C(NC(=O)C1CCN(Cc2ccc(Oc3ccccc3)cc2)CC1)c1ccccc1 (configuration not stated)	.	.	18µM	15µM	.	.
CCc1ccc(NC(=O)c2cc(-c3ccc[nH]3)n[nH]2)cc1	28µM	.	.	.	.	.
CCc1c(C)sc2c1CCN(Cc1ccccc1)C2c1ccccc1 (configuration not stated)	-	.	2.91µM	7.31µM	.	.
COc1c(C)cc(Br)cc1C(=O)Nc1ccc2oc(-c3cccnc3)nc2c1	-	.	.	.	.	.
CCCn1c(CN(Cc2ccccc2)Cc2ccccc2)nc2c1c(=O)n(C)c(=O)n2C	-	?	14.6µM	23.1µM	?	-
CCCCn1cnc2c1c(=O)n(CC(=O)Nc1ccccc1OC)c(=O)n2CCCC	-	.	.	.	.	.
COc1cc(C2C(=O)N(C3CCC(C)CC3)CC(=O)N2CCc2ccc(Cl)cc2)ccc1OC(C)C (configuration not stated)	-	.	-	-	.	.
CC1(C(=O)Nc2cnc3ccccc3c2)CCN1Cc1ccc2c(c1)OCCO2 (configuration not stated)	-	.	?	?	.	.
SMILES	12-LOX inh	Gal4-VP16 FLuc	DT40 TDP1 no CPT	DT40 TDP1 CPT	ELG1 repair inh	RORgamma inh
COc1ccc(C(=O)OCCc2sc[n+](CC(=O)c3ccccc3)c2C)cc1	?	-	?	?	-	-
Cc1cc(C)c(S(=O)(=O)N/N=C/c2ccc([N+](=O)[O-])o2)c(C)c1	?	20µM	?	23µM	-	?
CCOC(=O)C(C)Oc1ccc2c(=O)c(Oc3cc(C)ccc3C)coc2c1 (configuration not stated)	-	.	.	.	.	.
O=C(NC1CC(=O)N(c2ccc(Cl)cc2)C1)c1ccc(S(=O)(=O)N2CCOCC2)cc1 (configuration not stated)	-	.	-	-	.	.
COc1ccc(-c2nn(-c3ccccc3)cc2/C=C/C(=O)O)cc1[N+](=O)[O-]	-	-	23µM	?	-	-
Cc1ccc(C)c(CN2CCCN(C(=O)Cn3ncc4c3-c3ccccc3OC4)C2)c1	-	-	16µM	13µM	?	-
COCCNC(=O)[C@@H]1C[C@H](Oc2cccnc2)CN1C(=O)c1ccoc1	-	.	.	.	.	.
Oc1ccc(-c2cnc(-c3ccc(O)cc3)nc2)cc1	-	?	?	-	?	2.5µM
CCc1ccccc1N(C)S(=O)(=O)c1ccc(-c2cc(C)no2)s1	-	?	1.3µM	2.1µM	-	-
COc1cccc(C=O)c1OCCCOc1cccc2cccnc12	-	-	20.6µM	?	?	-
CCCc1cc(=O)oc2c(C)c(OCC(=O)c3ccc(N4CCCC4)cc3)ccc12	-	-	18µM	?	-	-
CCN1CCN(C(=O)c2ccc(CSc3ccc(C)cc3)cc2)CC1	?	-	13µM	?	-	-
O=C(N/N=C/c1ccccc1F)C(=O)N1CCCCCC1	-	-	-	-	?	-
O=C(CCN1CCN(CCO)CC1)Nc1cccc(Br)c1	-	-	-	-	-	-
COc1ccc(-c2c(C(=O)c3ccccc3)[nH]c(N)c2C(=O)NCCc2c[nH]c3ccccc23)cc1	-	.	.	.	.	.
Cn1c(=O)oc2cc(S(=O)(=O)N3CCC(C(=O)N4CCN(c5ccccc5F)CC4)CC3)ccc21	-	.	18µM	?	.	.
Cc1ccc(-c2cc(-c3ccccc3)nc(NN)n2)cc1	?	-	-	?	?	?
Cc1nc(N[C@@H](Cc2ccccc2)C(=O)O)c2oc3ccccc3c2n1	-	-	-	-	-	-
CCc1ccc(S(=O)(=O)N2CCC(n3cnnc3CCOC)CC2)cc1	-	.	.	.	.	.
COC(=O)[C@@]1(Cc2ccccc2)[C@H]2C(=O)N(C)C(=O)[C@H]2[C@H]2CN=C(SCC3CC3)N21	?	.	-	3.7µM	-	.
CCCC1=[N+](CC(=O)c2ccc(C)cc2)CCn2cccc21	-	-	18.4µM	?	-	-
COc1ccc(Cl)cc1NC(=O)CN(C)C(=O)c1cc(-c2ccncc2)nc2ccccc12	-	.	15µM	23µM	?	.
CC(NC(=O)C1CCCC1)c1ccc(Cl)s1 (configuration not stated)	-	.	.	.	.	.
O=c1cc(-c2cc3ccccc3o2)c2cc3c(cc2o1)CCC3	-	.	.	.	.	.
Cc1onc(-c2ccccc2)c1C(=O)OCC(=O)c1ccccc1	-	-	?	-	-	-
Cc1ccc(C)c(S(=O)(=O)N2CCN(C(=O)[C@H](Cc3ccccc3)NC(=O)c3ccco3)CC2)c1	-	.	16.4µM	23.1µM	?	.
